# The supplement of paper PMC12350171
# Where a name gives a salt, the structure may show the parent alone.
# Tested on: Haemophilus parainfluenzae
# Test: growth AUC normalised to DMSO control (fraction of control); higher = less growth inhibition, active = hit call of the paper
# Conditions: 20 µM;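 active = AUC significantly below DMSO controls by Student t-fit with adjusted P under 0.01; inactive = not significantly reduced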
# Summary of the method: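 After two anaerobic passages, pathogens were added at a starting OD578 of 0.01 to pre-reduced mGAM plates holding compound at 20 μM with 1% DMSO; hemin and NAD were supplemented for Haemophilus parainfluenzae. Sealed with breathable membranes, plates were read at OD578 hourly for 24 h, in three biological replicates. The trapezoidal rule, applied up to the exponential-to-stationary transition, gave the growth-curve AUC, which was normalised to DMSO controls on the same plate.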
row,SMILES,growth AUC normalised to DMSO control
1,CCOC(=O)C1=C(C)NC(C)=C(C(=O)OC)C1c1cccc([N+](=O)[O-])c1 (stereo not given) [Nitrendipine],1.03 (inactive)
2,COc1ccccc1OCC(O)COC(N)=O (stereo not given) [Methocarbamol],0.977 (inactive)
3,Cc1onc(-c2ccccc2)c1C(=O)N[C@@H]1C(=O)N2[C@@H]1SC(C)(C)[C@@H]2C(=O)O [Oxacillin sodium],0.928 (inactive)
4,Nc1nc(O)c2ncn(CCC(CO)CO)c2n1 [Penciclovir],0.944 (inactive)
5,CNCCC(Oc1ccccc1OC)c1ccccc1 (stereo not given) [Nisoxetine hydrochloride],1.02 (inactive)
